Compounds without any hit were thinned out: in the full panel of roughly 83,000, 20% have a hit.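 How to read the values: 0–100, growth inhibition (40 = 60% inhibited); 0, no net growth; -100 to 0, cell death (-40 = 40% of starting cells died; -100 = all dead).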 A number with no mark means an inactive call. Active and inactive are the calls of the source. The calls were made as follows: active = growth percent below 10; inactive = the rest.
Assays:
Assay in all cases: NCI-60 one-dose screen, 48 h (100 = growth as untreated, 0 = no growth, -100 = all killed)
Conditions in all cases: 10 µM unless noted
[1] = test system: DU-145 prostate
[2] = test system: K-562 leukemia
[3] = test system: MALME-3M melanoma
[4] = test system: MDA-MB-231 breast
[5] = test system: RXF 393 renal
[6] = test system: SF-268 CNS
[7] = test system: SF-295 CNS
[8] = test system: SF-539 CNS
[9] = test system: UACC-257 melanoma
[10] = test system: M14 melanoma
[11] = test system: HCT-15 colon
[12] = test system: HT29 colon
[13] = test system: SNB-75 CNS
[14] = test system: SNB-19 CNS
[15] = test system: U251 CNS
[16] = test system: PC-3 prostate
[17] = test system: SK-MEL-5 melanoma
[18] = test system: UACC-62 melanoma
[19] = test system: LOX IMVI melanoma
[20] = test system: SK-MEL-28 melanoma

| SMILES | growth [1] | growth [2] | growth [3] | growth [4] | growth [5] | growth [6] | growth [7] | growth [8] | growth [9] | growth [10] | growth [11] | growth [12] | growth [13] | growth [14] | growth [15] | growth [16] | growth [17] | growth [18] | growth [19] | growth [20] |
| --- | --- | --- | --- | --- | --- | --- | --- | --- | --- | --- | --- | --- | --- | --- | --- | --- | --- | --- | --- | --- |
| NC(=O)NS(=O)(=O)c1ccc(N2N=C(C(F)(F)F)CC2c2cc(C(F)(F)F)cc(C(F)(F)F)c2)cc1 (stereo unspecified) | 85.1% | 57.7% | 87.4% | 91.6% | 11.8% | 67.8% | 68.6% | 89.5% | 31.5% | 79.7% | 62.9% | 70.4% | 68.1% | 85% | 74.6% | 16.2% | 75.5% | 82.7% | 78.6% | 84.8% |
| COc1cc(/C=C/C(=O)c2c(C)n([O-])c3ccc(Cl)cc3[n+]2=O)cc(OC)c1OC | 66.8% | 45.8% | 78.7% | 78.5% | 42.6% | 74% | 114% | 96.9% | 81.3% | 78.4% | 59% | 102% | 75.8% | 83.1% | 80.1% | 89.5% | 47% | 82.9% | 68.9% | 84% |
| CC1c2ccccc2-c2ccccc2N1C (stereo unspecified) | 110% | 88.3% | 99.4% | 97.4% | 116% | 105% | 109% | 50.2% | 114% | 106% | 102% | 102% | 105% | 97.3% | 99.2% | 83.9% | 107% | 86.6% | 94.6% | 119% |
| COC(=O)Nc1ccc2ccc3c(NC(=O)OC)ccc4ccc1c2c43 (tested in a mixture with another compound) | 86.9% | 25% | 68.8% | 54.1% | 77.6% | 67.7% | 48.2% | 50.7% | 71.7% | 25.4% | 35.6% | 30.6% | 50.7% | 60.8% | 41% | 48.4% | 37.3% | 41.5% | 32.9% | 73.3% |
| CC[n+]1c(/C=C/c2ccc(N3CCCC3)cc2)cccc1/C=C/c1ccc(N2CCCC2)cc1 | -97.4% (active) | 8.88% (active) | -82.2% (active) | -80.6% (active) | -93.7% (active) | -90.3% (active) | -76.9% (active) | -87.2% (active) | -92.5% (active) | -65.3% (active) | -85.7% (active) | -82.9% (active) | -92.7% (active) | -93.9% (active) | -89.6% (active) | -76.8% (active) | -87.6% (active) | -86% (active) | -76.5% (active) | -93.6% (active) |
| COc1ccc2c(c1)[n+](=O)c(/C=C/C(=O)c1cc(OC)c(OC)c(OC)c1)c(C)n2[O-] | 17.5% | 2.27% (active) | 86% | 84.1% | 38.5% | 69.4% | 46.4% | 70.2% | 63.6% | 63.6% | 11% | 47% | 68.7% | 97% | 53.7% | 55.2% | 93.4% | 63.8% | 51.3% | 71.6% |
| COc1cc(/C=C2\CN(S(=O)(=O)c3ccc(C)cc3)C/C(=C\c3cc(CN4CCOCC4)c(O)c(OC)c3)C2=O)cc(CN2CCOCC2)c1O | 29.1% | 10.4% | -25.7% (active) | 5.67% (active) | -87.3% (active) | 7.91% (active) | -34.1% (active) | -3.63% (active) | -28.6% (active) | -40.5% (active) | -31.3% (active) |  | 25.8% | 12.9% | 15.5% | 2.79% (active) | -63.4% (active) | -45.8% (active) | -49.3% (active) | -33.2% (active) |
| O=C1C2C(C(=O)N1CC[Se][Se]CCN1C(=O)C3C(C1=O)[C@H]1C=C[C@@H]3C1)[C@H]1C=C[C@@H]2C1 (stereo partly specified) | -46.7% (active) | 7.86% (active) | -35.6% (active) | -33.8% (active) | -89% (active) | -45.8% (active) | -78.2% (active) | -86.7% (active) | -63.8% (active) | -20% (active) | 1.11% (active) | -8.38% (active) |  | -55.5% (active) | -90.5% (active) | -12.8% (active) | -53.9% (active) | -60.8% (active) | -26% (active) | -3.71% (active) |
| c1ccc(COc2ccc(Nc3ncnc4c3cnn4-c3ccccc3)cc2)cc1 | 104% | 90.3% | 92.8% | 101% | 102% | 108% | 107% | 99.6% | 121% | 101% | 72.4% | 116% | 102% | 96% | 106% | 88.5% | 94.3% | 93.3% |  | 96% |
| Clc1ccc2[nH]cc(-c3cncn3CCc3ccccc3)c2c1 | 80.9% | 26.9% | 43.8% | 65.9% | 52.3% | 46.3% | 43.5% | 69.7% | 50.2% | 68.6% | 51% | 57.3% |  | 71.1% | 57.9% | 46.7% | 10.8% | 57.4% | 70% | 69.8% |
| c1ccc(-c2nc(Nc3nccnn3)c3ccccc3n2)cc1 | 99.5% | 91.1% | 99.1% | 91.8% | 96.7% | 98% | 98% | 99.1% | 109% | 99.3% | 98.2% | 98.8% |  | 93.6% | 92.9% | 101% | 99.1% | 87.8% | 96% | 103% |
| COc1ccccc1NC(=O)c1sc2nc3c(cc2c1N)C(=O)CCC3 | 86.6% | 41.5% | 58.2% | 57.5% | 77% | 102% | 25.7% | 66.2% | 58.5% | 47.1% | 47.3% |  | 56.6% | 64.6% | 65.1% | 65.9% | 38.9% | 44.4% | 79.4% | 59.1% |
| COc1ccc(OC)c(CCn2cncc2-c2c[nH]c3cc(Br)ccc23)c1 | 63.3% | 7.3% (active) | 37.7% | 48.7% | 51.9% | 45.6% | 18.4% | 56.3% | 29.9% | 26.4% | 25.1% | 10.2% |  | 50.1% | 34.9% | 34.5% | -75.8% (active) | 36.8% | 37% | 57.5% |
| N#Cc1ccc(-c2csc(Nc3ccc4nc5n(c(=O)c4c3)CCC5)n2)cc1 | 109% | 96.8% | 102% | 104% | 106% | 106% | 98.2% | 101% | 108% | 103% | 98.2% | 105% |  | 98.1% | 96% | 110% | 97.4% | 100% | 101% | 104% |
| CCN1CCN(c2nc(NNC(=O)Cc3ccccc3)nc(N3CCN(C(c4ccccc4)c4ccccc4)CC3)n2)CC1 | 63.5% | 2.28% (active) | 77% | 82.7% | 66.6% | 82% | 68.3% | 86.8% | -51.5% (active) | -68.2% (active) | 22.9% | -7.32% (active) |  | 84.2% | 19.1% | 63.7% | 2.68% (active) | 84.7% | -54.9% (active) | 92.6% |
